PubChem BioAssay AID2533 (National Center for Advancing Translational Sciences (NCATS), 2010)
Records with an inconclusive call do not appear. A call without a number means that no potency is given here. Calls of active or inactive are those of the source. Calls follow the shape of the dose curve; as a rule, active = well fitted activation curve with a large enough effect; inconclusive = small, poorly fitted or top-dose-only effect; inactive = flat fitted curve, though single readings scatter.

Target: Pyruvate kinase PKM (Homo sapiens) (UniProt P14618)
Sequence (P14618 whole entry, looked up, canonical isoform): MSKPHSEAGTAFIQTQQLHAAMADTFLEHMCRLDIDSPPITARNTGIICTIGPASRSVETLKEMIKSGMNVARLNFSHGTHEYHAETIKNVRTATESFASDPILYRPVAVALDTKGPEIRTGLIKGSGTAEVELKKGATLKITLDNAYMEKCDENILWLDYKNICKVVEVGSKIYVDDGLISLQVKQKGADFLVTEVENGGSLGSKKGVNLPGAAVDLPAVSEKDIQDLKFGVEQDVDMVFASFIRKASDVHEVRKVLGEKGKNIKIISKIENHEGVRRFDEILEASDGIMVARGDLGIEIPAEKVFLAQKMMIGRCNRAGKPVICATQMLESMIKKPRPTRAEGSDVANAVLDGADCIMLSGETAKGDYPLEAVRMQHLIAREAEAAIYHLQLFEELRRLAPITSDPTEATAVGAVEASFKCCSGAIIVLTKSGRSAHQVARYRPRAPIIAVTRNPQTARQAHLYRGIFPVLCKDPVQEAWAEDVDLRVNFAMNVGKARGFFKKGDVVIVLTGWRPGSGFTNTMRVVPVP
Test: Confirmation Concentration-Response Assay for Activators of Human Muscle isoform 2 Pyruvate Kinase: for Probe SAR; also: nearly all actives have a fitted effect of over 60% in size
Conditions: purified PKM2, ATP generation, Kinase-Glo luminescence; series mostly up to 57.5 µM
Procedure, shortened: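 ATP generation was detected by luciferase-coupled luminescence (Kinase-Glo). The reaction ran for 1 hour at room temperature with 0.1 mM ADP, 0.5 mM PEP and 0.1 nM purified hPK-M2 in 50 mM imidazole, pH 7.2, with 7 mM MgCl2. The enzyme was set at intermediate activity so activators could be detected.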
Potency is read from the fitted curve at half-maximal effect.

SMILES	Potency
Cc1ccc2nc(-c3ccc(C)o3)c(Nc3ccc(Cl)cc3)n2c1	inactive
COc1ccc(-c2sc(N)nc2-c2ccccc2)cc1	inactive
Cc1ccc(Nc2c(-c3ccc(C)o3)nc3ccccn23)cc1	inactive
Nc1cccc(S(=O)(=O)N2CCN(S(=O)(=O)c3ccc4c(c3)OCCO4)CC2)c1	91.9 nM (active)
Cc1ccc(C)c(NC2=NS(=O)(=O)c3ccccc32)c1	inactive
O=C1NS(=O)(=O)c2ccccc21	inactive
Cc1ccc(Nc2c(-c3ccc(C)o3)nc3cccc(C)n23)cc1	inactive
COc1ccccc1OC1=NS(=O)(=O)c2ccccc21	inactive
CN(C)c1cccc(S(=O)(=O)N2CCCN(S(=O)(=O)c3ccc4c(c3)OCCO4)CC2)c1	163 nM (active)
Cc1ccc(NS(=O)(=O)c2ccc(F)cc2)cc1C	25900 nM (active)
O=C1c2ccccc2C(=O)N1c1ncccc1O	inactive
CNc1cccc(S(=O)(=O)N2CCN(S(=O)(=O)c3ccc4c(c3)OCCO4)CC2)c1	259 nM (active)
Cc1ccc2nc(-c3ccc(C)o3)c(Nc3ccc4c(c3)OCO4)n2c1	inactive
O=S1(=O)N=C(Oc2ccc(Br)cc2)c2ccccc21	inactive
O=C1CCc2cc(S(=O)(=O)Nc3ccc4c(c3)OCCO4)ccc2N1	20600 nM (active)
O=C1c2ccccc2C(=O)N1c1ccccc1O	inactive
O=S(=O)(Nc1ccc(O)c(NS(=O)(=O)c2ccccc2)c1)c1ccccc1	inactive
O=S1(=O)N=C(Oc2cccc3ccccc23)c2ccccc21	inactive
O=C1c2ccccc2C(=O)N1c1cccc(O)c1	inactive

SMILES	Potency
Cc1ccc(NS(=O)(=O)c2cc3c(cc2Cl)NC(=O)CO3)cc1C	410 nM (active)
Cc1ccc(Nc2c(-c3ccc(C)s3)nc3ccccn23)cc1	14600 nM (active)
CCNc1cccc(S(=O)(=O)N2CCN(S(=O)(=O)c3ccc4c(c3)OCCO4)CC2)c1	81.9 nM (active)
O=C1CCc2cc(S(=O)(=O)Nc3ccncc3)ccc2N1	inactive
Cc1cc(NS(=O)(=O)c2ccc3c(c2)CCC(=O)N3)ccc1Cl	517 nM (active)
Cc1ccc(NS(=O)(=O)c2ccc3c(c2)CCC(C)(C)O3)cc1C	inactive
CC(=O)N1CCc2cc(S(=O)(=O)Nc3ccc(C)c(C)c3)ccc21	1630 nM (active)
COc1cc(F)c(S(=O)(=O)N2CCCN(S(=O)(=O)c3ccc(N)cc3)CC2)c(F)c1	1300 nM (active)
O=S1(=O)N=C(Oc2ccccc2F)c2ccccc21	inactive
Cc1ccc(NS(=O)(=O)c2cccc(Cl)c2)cc1C	16300 nM (active)
Cc1ccc(NS(=O)(=O)c2cc3c(cc2C)NC(=O)CO3)cc1C	580 nM (active)
CC(=O)Nc1ccc(S(=O)(=O)N2CCN(S(=O)(=O)c3ccc4c(c3)OCCO4)CC2)cc1	1630 nM (active)
Cc1ccc(Nc2c(-c3ccsc3)nc3c(C)cccn23)cc1	inactive
Cn1c2cc(S(C)=O)sc2c2cnn(Cc3cccc(O)c3)c(=O)c21 (configuration not stated)	130 nM (active)
Cc1cc(NS(=O)(=O)c2ccc3c(c2)CCC(=O)N3)ccc1F	461 nM (active)
O=C1CCc2cc(S(=O)(=O)Nc3ccccn3)ccc2N1	inactive
Cc1cc2c(s1)c1cnn(Cc3cc(F)ccc3F)c(=O)c1n2C	1120 nM (active)
Cc1ccc(-c2nc3ccccn3c2Nc2ccccc2C)o1	inactive
